In the supplement of paper PMC6555819:

Assays:
Assay in all cases: PBM binding z-score (relative to random genomic background probes); higher = stronger binding; sequences stand for … in GC…GCGATTGACAGCGTAGAATGAAGG
[1] = system: FXR:RXRa (NR concentration 270 nM, RXRa partner concentration 90 nM)
How it was run: (§1)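 Custom Agilent 4×180K protein-binding microarrays carried double-stranded probes, each with a 34-nt variable region. These regions held direct-repeat seeds, single-nucleotide variants, half-site ablations and random human genomic background sequences. Ligand-free nuclear receptor dimers were incubated on the arrays for 1 h, antibodies against each partner (one per run) detected binding, and scanned fluorescence was regression-normalized. Binding z-scores take the random background probes as reference.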

[2] = system: LXRa:RXRa (NR concentration 270 nM, RXRa partner concentration 90 nM)
How it was run: as §1

[3] = system: LXRa homodimer (NR concentration 270 nM)
How it was run: as §1

[4] = system: LXRb:RXRa (NR concentration 270 nM, RXRa partner concentration 90 nM)
How it was run: as §1

[5] = system: LXRb homodimer (NR concentration 270 nM)
How it was run: as §1

[6] = system: PPARa:RXRa (NR concentration 270 nM, RXRa partner concentration 90 nM)
How it was run: as §1

[7] = system: PPARg:RXRa (NR concentration 180 nM, RXRa partner concentration 90 nM)
How it was run: as §1

[8] = system: PPARg:RXRa 270nM:90nM, anti-RXR (NR concentration 270 nM, RXRa partner concentration 90 nM)
How it was run: as §1

[9] = system: PPARg:RXRa 30nM:10nM, anti-RXR (NR concentration 30 nM, RXRa partner concentration 10 nM)
How it was run: as §1

[10] = system: PPARg:RXRa 90nM:30nM, anti-RXR (NR concentration 90 nM, RXRa partner concentration 30 nM)
How it was run: as §1

[11] = system: PPARg:RXRa DBDmut IVT, anti-RXR (DBD mutation: RXRa K156A/R161A, NR concentration 270 nM, RXRa partner concentration 90 nM)
How it was run: as §1

[12] = system: PPARg:RXRa IVT, anti-PPARg (NR concentration 270 nM, RXRa partner concentration 90 nM)
How it was run: as §1

[13] = system: PPARg DBDmut:RXRa IVT, anti-PPARg (DBD mutation: PPARg1 K132A/R137A, NR concentration 270 nM, RXRa partner concentration 90 nM)
How it was run: as §1

[14] = system: PPARg DBDmut IVT, anti-PPARg (DBD mutation: PPARg1 K132A/R137A, NR concentration 270 nM)
How it was run: as §1

[15] = system: PPARg homodimer (NR concentration 180 nM)
How it was run: as §1

[16] = system: PXR:RXRa (NR concentration 270 nM, RXRa partner concentration 90 nM)
How it was run: as §1

[17] = system: PXR homodimer (NR concentration 270 nM)
How it was run: as §1

[18] = system: RARa:RXR (NR concentration 270 nM, RXRa partner concentration 90 nM)
How it was run: as §1

[19] = system: RARa homodimer (NR concentration 270 nM)
How it was run: as §1

[20] = system: RARb:RXRa (NR concentration 270 nM, RXRa partner concentration 90 nM)
How it was run: as §1

Sequence | PBM binding z-score [1] | PBM binding z-score [2] | PBM binding z-score [3] | PBM binding z-score [4] | PBM binding z-score [5] | PBM binding z-score [6] | PBM binding z-score [7] | PBM binding z-score [8] | PBM binding z-score [9] | PBM binding z-score [10] | PBM binding z-score [11] | PBM binding z-score [12] | PBM binding z-score [13] | PBM binding z-score [14] | PBM binding z-score [15] | PBM binding z-score [16] | PBM binding z-score [17] | PBM binding z-score [18] | PBM binding z-score [19] | PBM binding z-score [20]
CGAACTAGGGCAGAACAGGACAGTGAAGGATGAT | -0.103 | -0.326 | -0.302 | -0.521 | -0.666 | 1.4 | 2.24 | 1.47 | 0.448 | 0.819 | 5.8 | 5.34 | 0.749 | 1.12 | 0.692 | -0.477 | -0.0295 | 0.592 | 0.348 | 0.687
GGAACGAGGGCGAAGTTGATAGCATCTGTCGACG | -0.55 | -0.447 | -0.49 | -0.637 | -0.922 | 1.42 | 2.91 | 4.71 | 1.93 | 4.02 | 1.27 | 1.23 | 0.2 | -0.848 | 0.0285 | -0.347 | -0.365 | -0.254 | -0.834 | 0.606
ATATGTAGGTTACATCCGCGTCATTCAGGCTATG | 0.387 | 1.31 | 0.198 | 0.733 | 0.789 | 3.15 | 4.94 | 3.92 | 1.86 | 3.52 | 7.33 | 7.28 | 2.01 | 1.99 | 0.907 | 0.229 | 0.0394 | 0.412 | 0.447 | 0.941
GATACAGGGTTAAGGCCAGAGTACGCGTATTGAT | 1.24 | 0.758 | -0.124 | 0.741 | -0.621 | 2.23 | 1.45 | 1.5 | 0.167 | 0.884 | 0.369 | 1.16 | 0.272 | -0.564 | 0.996 | 0.615 | 0.108 | 1.28 | 0.426 | 1.7
CAAACTAGGTCACCGGAATGTCAAAGTCCGCATG | 4.57 | 3.52 | 0.679 | 2.64 | 0.303 | 5.44 | 8.97 | 7.22 | 5.76 | 7.24 | 8.65 | 9.1 | 5.11 | 2.79 | 2.69 | 2.31 | -0.000286 | 3.53 | 0.651 | 4.37
TCTGCTAGGCCAGTTGGTCAGCTAACGAGCTGCC | -3.09 | -0.955 | -1.26 | -1.27 | -0.666 | -0.606 | -1.07 | 0.229 | 0.768 | 0.446 | 0.789 | 0.538 | -0.123 | -0.684 | -2.67 | -0.743 | -1.82 | -0.933 | -1.48 | 0.442
ACTATTAATTGACTTAGGGCAACCGATACGACGC | 0.0871 | 0.356 | 1.02 | 0.353 | 1.25 | 0.0941 | 1.05 | 0.505 | 0.559 | 0.814 | 0.595 | 0.509 | 0.998 | 1.47 | 1.74 | 0.334 | 1.65 | 0.245 | 2.46 | 0.883
